In a collection of fitness landscapes (doi:10.1016/j.celrep.2020.107928):
The full ranking holds about 81,000 sequences; the median of “one-hybrid fitness for binding parS DNA” is about -0.17, and the highest 2% start at about 0.51. This excerpt belongs to a sample that is enriched for the highest values.

B1: Caulobacter ParB omega fusion; a variant is named by its letters at X, in order, B8GW30 (parent)
chain: MESVVVGEPGMSEGRRGLGRGLSALLGEVDAAPAQAPGEQLGGSREAPIEILQRNPDQPRRTFREEDLEDLSNSIREKGVLQPILVRPSPDTAGEYQIVAGERAWRAAQRAGLKTVPIMVRELDDLAVLEIGIIENVQRADLNVLEEALSYKVLMEKFERTQENIAQTIGKSXSHVANXMRLLXLPDEVQSYLVSGELTAXHARAIAAAADPVALAKQIIEGGLSVRETEALARKAPNLSAGKSKGGRPPRVKDTDTQALESDLSSVLGLDVSIDHRGSTGTLTITYATLEQLDDLCNRLTRGI

Variants of: B1
Experiment: one-hybrid fitness for binding parS DNA (scaled: cognate 1, non-cognate 0); higher = stronger binding
Conditions: with parS DNA site
In short: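 Values were rescaled so that cognate is 1 and non-cognate is 0. Each is a fitness, the log change in a variant's read ratio to wild type from Illumina reads of plasmids before and after selection, with three replicate libraries pooled and variants under 10 reads dropped. Selection of the Caulobacter ParB libraries, four specificity codons randomised, used E. coli USO with a HIS3 reporter, site 19 bp from the promoter, on M9-minus-histidine with 0.1 mM IPTG and 5 mM 3-AT for 48 hours at 37°C.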

Variant	one-hybrid fitness for binding parS DNA
DMEL	≤ 0.2
CRVS	≤ 0.2
QASM	≤ 0.2
RYKG	0.91
RYVG	0.899
RYVP	≤ 0.2
RYKF	0.257
RYKQ	≤ 0.2
RYVD	≤ 0.2
VKQG	≤ 0.2
RVKM	0.393
RVVF	0.22
RVKQ	≤ 0.2
RVVK	≤ 0.2
RVVG	0.942
RVKG	0.941
QSVI	≤ 0.2
DCRY	≤ 0.2
LYRG	≤ 0.2
QLEI	≤ 0.2
RRND	≤ 0.2
RRNP	≤ 0.2
RRDN	0.257
RRNN	0.811

Variant	one-hybrid fitness for binding parS DNA
RRDS	0.743
RRDD	≤ 0.2
RRNH	0.256
RRNS	0.646
RRDP	≤ 0.2
MPNM	≤ 0.2
LHPH	≤ 0.2
GDDG	≤ 0.2
QSME	≤ 0.2
ACRS	≤ 0.2
SHIK	≤ 0.2
VLLG	≤ 0.2
RFNS	0.984
RFDP	≤ 0.2
RFNH	≤ 0.2
RFDS	0.954
RFDN	0.354
RFND	≤ 0.2
RMAW	0.235
WGKS	≤ 0.2
RQTE	≤ 0.2
NRHC	≤ 0.2
RRYF	≤ 0.2
RRSK	≤ 0.2

Variant	one-hybrid fitness for binding parS DNA
RRRK	≤ 0.2
RRDT	0.648
RRYT	0.604
RRRT	0.597
RRSQ	≤ 0.2
RRST	0.54
RRRR	≤ 0.2
RRDK	≤ 0.2
RRDF	≤ 0.2
RRYQ	≤ 0.2
SYQG	≤ 0.2
LIRC	≤ 0.2
MILL	≤ 0.2
PRDA	≤ 0.2
YSLD	≤ 0.2
WHRF	≤ 0.2
RRCK	≤ 0.2
RRWM	≤ 0.2
RRLT	0.623
RRLM	≤ 0.2
RRCT	0.587
RRGM	0.391
RRWT	0.682
RRGK	≤ 0.2

Variant	one-hybrid fitness for binding parS DNA
RRGT	0.566
RRCQ	≤ 0.2
RRWR	≤ 0.2
RRLQ	≤ 0.2
SPPK	≤ 0.2
RSIQ	≤ 0.2
YRAT	≤ 0.2
EFSC	≤ 0.2
DTGT	≤ 0.2
LRWE	≤ 0.2
AHLK	≤ 0.2
MITC	≤ 0.2
RRPK	≤ 0.2
LTLY	≤ 0.2
RRNT	0.565
RRQT	0.551
RRNK	≤ 0.2
RRNR	≤ 0.2
RRHR	≤ 0.2
DRHT	≤ 0.2
RRQK	≤ 0.2
RRHT	0.593
RRQF	≤ 0.2
HISY	≤ 0.2

Variant	one-hybrid fitness for binding parS DNA
PLCG	≤ 0.2
KSHC	≤ 0.2
TRTL	≤ 0.2
QHPL	≤ 0.2
TQMA	≤ 0.2
LYGV	≤ 0.2
STLG	≤ 0.2
RMAY	0.436
RMAQ	≤ 0.2
RMAT	0.913
RMFF	0.206
RMFT	0.882
RMFM	0.369
VYHP	≤ 0.2
HINR	≤ 0.2
PLDY	≤ 0.2
PNDH	≤ 0.2
RVVD	≤ 0.2
RVVN	0.41
RVKP	≤ 0.2
RVKH	≤ 0.2
RVKS	0.831
RVVS	1.03
EWSG	≤ 0.2

Variant	one-hybrid fitness for binding parS DNA
QKNH	≤ 0.2
APDA	≤ 0.2
RMGA	0.573
RTGA	0.679
ETGA	≤ 0.2
DMGA	≤ 0.2
RCGA	0.653
DFGA	≤ 0.2
PFGA	≤ 0.2
RPGA	≤ 0.2
RWGA	0.386
RFGA	0.531
DTGA	≤ 0.2
NTKT	≤ 0.2
QYPA	≤ 0.2
WNKI	≤ 0.2
RLGA	0.617
RHGA	0.546
RSGA	0.597
NLGA	≤ 0.2
DLGA	≤ 0.2
REGA	≤ 0.2
RNGA	0.496
DAGA	≤ 0.2

Variant	one-hybrid fitness for binding parS DNA
RAGA	0.595
VGER	≤ 0.2
ETLC	≤ 0.2
ETVR	≤ 0.2
LAFP	≤ 0.2
GGRS	≤ 0.2
KQSE	≤ 0.2
PDSM	≤ 0.2
LRGD	≤ 0.2
RDEC	≤ 0.2
RMEC	0.878
RPEC	≤ 0.2
RCEC	0.866
RLER	≤ 0.2
RLEI	≤ 0.2
RKEI	≤ 0.2
RKEC	0.893
RKEQ	≤ 0.2
RLEC	0.947
RMEH	≤ 0.2
RMEN	0.369
LRQY	≤ 0.2
VQGR	≤ 0.2
HFMV	≤ 0.2

Variant	one-hybrid fitness for binding parS DNA
TEEC	≤ 0.2
FLDS	≤ 0.2
HFDS	≤ 0.2
QTWK	≤ 0.2
CLLK	≤ 0.2
TGRC	≤ 0.2
RHEC	0.851
RREH	≤ 0.2
RAER	≤ 0.2
RIEY	0.338
RHEF	≤ 0.2
RIER	≤ 0.2
RAEC	0.807
RAEM	0.246
RREC	0.731
RREP	≤ 0.2
RIEC	0.791
RHEQ	0.223
GGWR	≤ 0.2
ITFG	≤ 0.2
ITHW	≤ 0.2
KYTR	≤ 0.2
QQLK	≤ 0.2
YTGV	≤ 0.2

Variant	one-hybrid fitness for binding parS DNA
RSED	≤ 0.2
RTEY	0.414
NFEC	≤ 0.2
RTEK	≤ 0.2
RSEN	0.333
RSEC	0.739
RFEI	≤ 0.2
RTEC	0.874
RFEC	0.727
YRPK	≤ 0.2
DVSL	≤ 0.2
PMLT	≤ 0.2
QLTV	≤ 0.2
RLQW	0.245
SPHY	≤ 0.2
KVAV	≤ 0.2
NKDH	≤ 0.2
AYAS	≤ 0.2
MADT	≤ 0.2
LSCT	≤ 0.2
RASA	0.595
DTSA	≤ 0.2
NTSA	≤ 0.2
RCSA	0.575

Variant	one-hybrid fitness for binding parS DNA
RSSA	0.583
RGSA	0.399
RPSA	≤ 0.2
RWSA	0.429
RDSA	≤ 0.2
DASA	≤ 0.2
NASA	≤ 0.2
RTSA	0.591
CEWG	≤ 0.2
PPVE	≤ 0.2
RGTE	≤ 0.2
VPLK	≤ 0.2
LSLN	≤ 0.2
KMRA	≤ 0.2
APLY	≤ 0.2
YCRA	≤ 0.2
PHDR	≤ 0.2
INAG	≤ 0.2
DHSA	≤ 0.2
NMSA	≤ 0.2
RFSA	0.572
SFSA	≤ 0.2
RLSA	0.587
RMSA	0.59

Variant	one-hybrid fitness for binding parS DNA
RESA	≤ 0.2
DLSA	≤ 0.2
RHSA	0.515
CFSA	≤ 0.2
QQWL	≤ 0.2
HSTQ	≤ 0.2
QIPS	≤ 0.2
NIHV	≤ 0.2
LAFG	≤ 0.2
NNTV	≤ 0.2
SRTI	≤ 0.2
LHLI	≤ 0.2
FTFT	≤ 0.2
RKAK	≤ 0.2
RKAR	≤ 0.2
RKAT	0.818
RKFH	0.211
RKFD	≤ 0.2
RKFT	0.771
TVYC	≤ 0.2
QLDE	≤ 0.2
GTYL	≤ 0.2
NKHA	≤ 0.2
RKYA	0.579

Variant	one-hybrid fitness for binding parS DNA
RKHA	0.67
RKQA	0.712
RKPA	0.223
RKIA	0.451
RKSA	0.717
AYMW	≤ 0.2
WTLN	≤ 0.2
CKRT	≤ 0.2
VEKG	≤ 0.2
ALQI	≤ 0.2
MAKW	≤ 0.2
GFDC	≤ 0.2
WTHF	≤ 0.2
RKLA	0.547
RKGA	0.694
NKRA	≤ 0.2
RKRA	0.774
QRWL	≤ 0.2
LNLV	≤ 0.2
PQAL	≤ 0.2
PVGY	≤ 0.2
PLAI	≤ 0.2
RIYW	0.296
DVKA	≤ 0.2

Variant	one-hybrid fitness for binding parS DNA
DVVA	≤ 0.2
RVKA	0.756
SVKA	≤ 0.2
RVVA	0.565
NVVA	≤ 0.2
ALNW	≤ 0.2
ACFK	≤ 0.2
PSMV	≤ 0.2
RSIA	0.474
RLPA	0.376
RPIA	≤ 0.2
RTPA	0.363
RWIA	0.295
RLIA	0.592
RMPA	0.393
RTIA	0.542
RMIA	0.537
RCIA	0.551
